# Measurements reported in the supplement of paper PMC13380429.
# Experiments:
# [1] = test system: Vero E6 infected with SARS-CoV-2; experiment: morphology score (similarity to uninfected cells); higher = more like uninfected cells; settings: 24 h
# [2] = test system: Vero E6 infected with SARS-CoV-2; experiment: SARS-CoV-2 infection rate relative to infected DMSO; higher = more infection, active = 60 or less; settings: 24 h
SMILES,morphology score [1],SARS-CoV-2 infection rate [2]
Cc1ccc(C(=O)N(CCCN)[C@@H](c2nc3cc(Cl)ccc3c(=O)n2Cc2ccccc2)C(C)C)cc1 [ispinesib] (0.833333 µM),-0.37,110% (inactive)
CNC(=O)c1cc(Oc2ccc(NC(=O)Nc3cc(C(C)(C)C)nn3-c3ccc4ncccc4c3)c(F)c2)ccn1 [rebastinib] (0.833333 µM),0.567,106% (inactive)
NCCc1ccc(O)c(O)c1 [dopamine] (10 µM),-0.112,100% (inactive)
Nc1nc(=O)n([C@@H]2CS[C@H](CO)O2)cc1F [emtricitabine] (10 µM),0.154,114% (inactive)
Cc1ccc(C)c(OCCCC(C)(C)C(=O)O)c1 [gemfibrozil] (10 µM),-0.0506,98.5% (inactive)
O=C[C@H](F)[C@@H](O)[C@@H](O)[C@H](O)CO [2-fluoro-2-deoxy-D-galactose] (10 µM),0.127,116% (inactive)
CCCCCCCCCCCCCCCC(=O)OC[C@H](COP(=O)([O-])OCC[N+](C)(C)C)OC(=O)CCCCCCCCCCCCCCC [colfosceril-palmitate] (10 µM),0.152,103% (inactive)
O=c1c(-c2ccccc2)c1-c1ccccc1 [diphencyprone] (10 µM),-0.0547,100% (inactive)
C=C1CC/C=C(\C)CC[C@@H]2[C@@H]1CC2(C)C [g-caryophyllene] (10 µM),0.0545,95% (inactive)
CC(C)(C)CCN1C[C@@H]2[C@@H](CNC(=O)c3cc(Cl)cc(Cl)c3)[C@@H]2C1 (10 µM),0.324,86% (inactive)
O=C(O)c1ccccc1Nc1cccc(C(F)(F)F)c1 [flufenamic-acid] (10 µM),0.156,99.5% (inactive)
CCCCCCCCCCCCCCCCCCCCCCCCC(=O)O [pentacosanoic-acid] (10 µM),0.211,96% (inactive)
CN1CCc2cc3c(cc2[C@H]1[C@@H]1OC(=O)c2c1ccc1c2OCO1)OCO3 [bicuculline-(+)] (10 µM),-0.0434,98% (inactive)
Oc1cc2c(cc1O)C(c1ccccc1)CNCC2 (stereo unspecified) (10 µM),-0.34,116% (inactive)
O=C(Nc1cc(Cl)cc(Cl)c1O)c1c(O)c(Cl)cc(Cl)c1Cl [oxyclozanide] (10 µM),0.0306,113% (inactive)
CC(=O)CC(c1ccccc1)c1c(O)c2ccccc2oc1=O (stereo unspecified) [warfarin] (10 µM),-0.0329,106% (inactive)
CCN(CC)CCNC(=O)c1cc(Br)c(N)cc1OC [bromopride] (10 µM),-0.115,116% (inactive)
CCCCCCNC(=O)n1cc(F)c(=O)[nH]c1=O [Carmofur] (0.833333 µM),0.222,106% (inactive)
Cc1[nH]c(/C=C2\C(=O)Nc3ccc(S(=O)(=O)Cc4c(Cl)cccc4Cl)cc32)c(C)c1C(=O)N1CCC[C@@H]1CN1CCCC1 (0.833333 µM),0.159,106% (inactive)
CC(C)=CCC[C@](C)(O)[C@@H]1CC=C(C)CC1 [levomenol] (10 µM),-0.0548,104% (inactive)
CCOC(=O)c1ccccc1OC(N)=O [ethyl-2-(carbamoyloxy)benzoate] (10 µM),-0.102,108% (inactive)
C[C@]12CC[C@@H]3c4ccc(OC(=O)N(CCCl)CCCl)cc4CC[C@H]3[C@@H]1CC[C@@H]2OP(=O)(O)O [estramustine-phosphate] (10 µM),0.0729,100% (inactive)
CCN(c1cc(C#CCN2CCOCC2)cc(C(=O)NCc2c(C)cc(C)[nH]c2=O)c1C)[C@H]1CC[C@H](N(C)CCOC)CC1 (10 µM),0.163,100% (inactive)
CN1CCCN=C1COC(=O)C(O)(c1ccccc1)C1CCCCC1 (stereo unspecified) [oxyphencyclimine] (10 µM),0.0243,101% (inactive)
NCC(=O)N1C[C@H](NC(=O)c2ccccc2)C[C@H]1C(=O)O [danegaptide] (10 µM),0.0415,105% (inactive)
NC(=O)N/N=C/c1ccc([N+](=O)[O-])o1 [nitrofurazone] (10 µM),0.187,105% (inactive)
O=C(O)C(Cl)Cl [dichloroacetate] (10 µM),0.236,88.5% (inactive)
CCOCCOc1ccccc1C(N)=O [etosalamide] (10 µM),0.0693,104% (inactive)
